According to PubChem BioAssay (NCI):
This is part of a sample that, as a whole, favours compounds with a hit. Of some 79,000 tested, about 15% had one in any assay. Activity calls are given as the source filed them. Cut-off read from the data, not from the text of the source: active = growth inhibition above about 70%; inactive = the rest.

Legend:
[1] = NCI Yeast Anticancer Drug Screen. Data for the rad50 strain (AID 155);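 note: 0% = growth of vehicle-only cultures of the same strain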; conditions: S. cerevisiae rad50 strain growth inhibition; at 50.0 µM; hits give high values
Procedure, shortened: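 Compounds were tested on a yeast strain with an engineered DNA damage repair alteration; the reported value is growth inhibition normalised to vehicle treatment.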

[2] = NCI Yeast Anticancer Drug Screen. Data for the mec2-1 strain (AID 157); conditions: S. cerevisiae mec2-1 strain, at 50.0 µM, hits give high values
Procedure, shortened: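 Using mec2-1 yeast: add compound, measure growth, express inhibition versus vehicle-treated cultures.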

[3] = NCI Yeast Anticancer Drug Screen. Data for the sgs1 mgt1 strain (AID 161);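 note: 0% = growth of cultures given vehicle only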; conditions: S. cerevisiae sgs1 mgt1 strain, at 50.0 µM, hits give high values
Procedure, shortened: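 Yeast cells carrying a defined DNA-repair defect were exposed to test compounds. Growth inhibition was measured relative to vehicle-treated controls.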

[4] = NCI Yeast Anticancer Drug Screen. Data for the cln2 rad14 strain (AID 165);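 note: 0% = growth equal to vehicle treated cultures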; conditions: S. cerevisiae cln2 rad14 strain, at 50.0 µM, hits give high values
Procedure, shortened: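 Yeast strain cln2 rad14, bearing defects in cell cycle control and DNA repair, serves as the test system; values reflect growth inhibition compared with vehicle.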

[5] = NCI Yeast Anticancer Drug Screen. Data for the bub3 strain (AID 167); conditions: S. cerevisiae bub3 mutant strain, at 50.0 µM, hits give high values
Procedure, shortened: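 Growth of a checkpoint-deficient yeast mutant is measured after compound exposure. Values represent inhibition relative to vehicle.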

[6] = NCI Yeast Anticancer Drug Screen. Data for the mlh1 rad18 strain (AID 175); conditions: S. cerevisiae mlh1 rad18 strain growth inhibition; at 50.0 µM; hits give high values
Procedure, shortened: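 Steps: expose repair-defective yeast to compound; measure growth; express inhibition against vehicle-treated controls.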

Measured: growth inhibition

Nc1ccc(Cl)cc1C(=O)N1CCN(c2ccc([N+](=O)[O-])cn2)CC1
inactive: [1] 33.5% | [2] 16.2% | [3] 51.4% | [4] 36.1% | [5] 42.9% | [6] 18.8%

COC(=O)C(/C(=N/N)C(=O)Nc1cc(Cl)ccc1Cl)c1nc2ccc([N+](=O)[O-])cc2[nH]c1=O (stereo unspecified)
inactive: [1] -10.6% | [2] -13.3% | [3] 7.3% | [4] 10.5% | [5] 13.9% | [6] 15.6%

OC(CC(c1ccccc1)c1cccc2ccccc12)(c1ccccc1)c1ccccc1 (stereo unspecified)
inactive: [1] -12.8% | [2] -17.9% | [3] -14.6% | [4] -7.65% | [5] -28.4% | [6] 3.3%

Cn1c(C(N)=O)cc(=O)n1-c1ccc([N+](=O)[O-])cc1
inactive: [1] 6.35% | [2] 18.7% | [3] 4.45% | [4] 3.8% | [5] -6% | [6] 0.35%

Nc1nnc(-c2ccccc2O)o1
inactive: [1] 36.3% | [2] 4.25% | [3] 23.7% | [4] 33.1% | [5] 21.4% | [6] 32.2%

CCOc1ccccc1NC(=O)c1ccc(Cl)cc1
inactive: [1] -9.8% | [2] 18% | [3] -6.75% | [4] 5.35% | [5] 14.3% | [6] -4.6%

O=C(O)C1Cc2c([nH]c3ccccc23)C(c2cccs2)N1 (stereo unspecified)
inactive: [1] 27.7% | [2] 7.6% | [3] 8.7% | [4] 0.5% | [5] -19.8% | [6] 14.3%

CCCCCCCCCCCCCCCCCCNC(=O)NCc1ccncc1
inactive: [1] -13.3% | [2] 1.8% | [3] -11.3% | [4] -4.3% | [5] -0.35% | [6] 9.3%

Cc1nc(Nc2ccc(Cl)cc2)c2cnn(-c3ccccc3)c2n1
inactive: [1] 29.1% | [2] -7.2% | [3] -8% | [4] -35.9% | [5] 6.75% | [6] 26.9%

C=C(CBr)CCCOCc1ccccc1
inactive: [1] 10.8% | [2] -7.25% | [3] -7.15% | [4] 2.1% | [5] -5.35% | [6] -7.55%

COc1cccc(-c2nc3ccccc3c(=O)[nH]2)c1OC
inactive: [1] 33.2% | [2] -16.6% | [3] 10.1% | [4] 18.1% | [5] 16.5% | [6] 19.9%

O=C(O)C1(NO)CCCCC1
inactive: [1] -6.9% | [2] 6.7% | [3] -11.8% | [4] -9% | [5] -12.6% | [6] -5.4%

O=[N+]([O-])c1ccc(NC2CCCCC2)nc1
inactive: [1] 14% | [2] -9.85% | [3] 13.9% | [4] 7.65% | [5] 42.6% | [6] -1.55%

Cc1ccc(NC(=O)CCc2cc(C(C)(C)C)nc(=S)[nH]2)cc1C
inactive: [1] -36.6% | [2] -27.5% | [3] -46.5% | [4] -30.6% | [5] -35.8% | [6] -34%

O=C(O)Cc1[nH]c(=O)[nH]c(=O)c1CCl
inactive: [1] -27.9% | [2] -7.75% | [3] -10.1% | [4] -1.3% | [5] -19.2% | [6] -18.1%

C#CC(C)(C)CC
inactive: [1] 21.4% | [2] -16.4% | [3] 8.35% | [4] 19.8% | [5] -8.1% | [6] 17.4%

Cc1cccc(-c2nnc(N)o2)c1[N+](=O)[O-]
inactive: [1] -36% | [2] -9.6% | [3] -10.6% | [4] 1.75% | [5] -11.4% | [6] -16.4%

C=CCN(CC=C)/N=N/c1nc[nH]c1C(N)=O
inactive: [1] 28.1% | [2] 8.55% | [3] 14.7% | [4] 5.75% | [5] -5.55% | [6] 22.1%

CN1CC(C(N)=O)=CC(C(N)=O)C1 (stereo unspecified)
inactive: [1] -5.25% | [2] -9.2% | [3] -8.15% | [4] -0.6% | [5] 9.25% | [6] 7.5%

O=[N+]([O-])c1ccc(-c2cc3ccccc3nc2Cl)cc1
inactive: [1] 15.4% | [2] 12.1% | [3] 8.4% | [4] 5.55% | [5] 28.4% | [6] 17%

Cc1cc2ccccc2c2cc3ccccc3cc12
inactive: [1] -2.35% | [2] -6.4% | [3] 8.45% | [4] 11.8% | [5] -2.05% | [6] 7.75%

Nc1ccc(-c2nc3ccc(N)cc3[nH]2)cc1
inactive: [1] -17.1% | [2] -17.9% | [3] -18.1% | [4] 6.45% | [5] -4% | [6] -18.2%

CN=C1c2ccccc2C(=O)c2c1c(O)n(-c1ccccc1)c2O
inactive: [1] 27.9% | [2] 15.3% | [3] 20.9% | [4] 21.5% | [5] 29.4% | [6] 36.8%

O=C1c2cccc3cccc(c23)C(=O)N1Cc1ccco1
inactive: [1] 41.4% | [2] 36.2% | [3] 45% | [4] 44.5% | [5] 40.2% | [6] 24.7%

Cc1ccc2cccc([N+](=O)[O-])c2n1
inactive: [1] 15.8% | [2] -23.5% | [3] 3.75% | [4] 27.4% | [5] 1.2% | [6] 14.3%

CC1=C(C(=O)Nc2ccccc2)C(c2ccccc2)C(C(=O)Nc2ccccc2)=C(C)N1
inactive: [1] 4.2% | [2] 2.55% | [3] 14.5% | [4] 18.4% | [5] 0.55% | [6] 22.4%

Oc1ccc(O)c(-c2ccccc2)c1
inactive: [1] 61.5% | [2] 36.2% | [3] 53.2% | [4] 51% | [5] 33.6% | [6] 44%

Cn1c(=O)c2[nH]c(N(CCO)N=O)nc2n(C)c1=O
inactive: [1] -9.25% | [2] -8.2% | [3] -4.25% | [4] -7.35% | [5] 13.3% | [6] -26.4%

CC(=O)CC(=O)c1ccc(Cl)cc1
inactive: [1] -28.4% | [2] -11.4% | [3] -10.8% | [4] -13.6% | [5] -4.1% | [6] -0.25%

CCC1(C#N)OC1C (stereo unspecified)
inactive: [1] 26.9% | [2] -24.1% | [3] 23.1% | [4] 10.8% | [5] 5.15% | [6] 27.4%

O=[N+]([O-])c1cccc(N=Cc2ccccc2)c1
inactive: [1] 7.25% | [2] 12.9% | [3] -7.4% | [4] 8.15% | [5] 13.8% | [6] 6.05%

COC(=O)/C=C\CC(=O)OC
inactive: [1] 2.75% | [2] -5% | [3] -19.9% | [4] -5.05% | [5] -11% | [6] -0.65%

Cc1cc(C)c(NS(=O)c2cccc(Cl)c2)c(C)c1 (stereo unspecified)
inactive: [1] -29.1% | [2] -26.3% | [3] -59.2% | [4] 1.35% | [5] -35.2% | [6] -50.2%

O=c1c2c(no[n+]2[O-])c2ccccc2n1-c1ccccc1
active: [1] 96.7% | [3] 92.4% | [4] 86% | [5] 97.2% | [6] 96%
inactive: [2] 66%

CCOC(=O)c1ccc(N=c2sc3ccccc3nc2Nc2ccc(C(=O)OCC)cc2)cc1
inactive: [1] 2.75% | [2] -3.95% | [3] -2.05% | [4] 34% | [5] 2.3% | [6] 10.9%

CSC(=NC(=O)c1c(Cl)cccc1Cl)SC
inactive: [1] 21.8% | [2] 14.2% | [3] 40.2% | [4] 11.3% | [5] 42.4% | [6] 31.9%

COC(=O)/C(=C\c1ccc(N(CCC#N)CCC#N)cc1)NC(=O)c1cc([N+](=O)[O-])ccc1Cl
inactive: [1] -0.55% | [2] -3.65% | [3] -16.1% | [4] 5.65% | [5] -21.6% | [6] -3.4%

O=C(O)c1cccc(Br)c1
inactive: [1] 4.85% | [2] -19.1% | [3] -8.4% | [4] -38.2% | [5] -5.7% | [6] -5.5%

CC1(C)C(=O)CCC2(C)C(OC(=O)c3ccc(C(=O)O)cc3)CCCC12 (stereo unspecified)
inactive: [1] -2% | [2] 37.5% | [3] 30.1% | [4] -15.4% | [5] 20.2% | [6] 18.4%

Cc1cc(Cl)ccc1N=Cc1ccc(C=Nc2ccc(Cl)cc2C)cc1
inactive: [1] 14.2% | [2] 3.6% | [3] -5.05% | [4] -1.55% | [5] 10.8% | [6] -0.5%

C[S+]1CC2C3CC(C#N)C(C3)C2C1 (stereo unspecified)
inactive: [1] 2.4% | [2] 11.2% | [3] 2.95% | [4] -28.1% | [5] -1.85% | [6] 16.9%
